Experimental data reported in the supplement of paper PMC3545927.
Some of the results follow. No count for the full screen is at hand.

Molecular target: furin, P09958
Assay: furin cleavage Z-score vs untreated control; higher = more cleavage, active = 3.5 or more, inactive = 1 or less, 8 variable residues between constant flanks
Summary of the method: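 Reactions of 0.01 ml ran for 7.5, 15 or 30 min in 50 mM HEPES pH 7.5 with CaCl2 and NaCl, at 1:10 enzyme:substrate. In them, purified furin acted on bead-held 8-mer peptides fused to a cDNA oligonucleotide. The cleavage Z-score was obtained by lowess-adjusting log sequencing counts of released DNA against furin-free reactions and scaling by median absolute deviation.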

Chain of furin, P09958 (P09958 whole entry): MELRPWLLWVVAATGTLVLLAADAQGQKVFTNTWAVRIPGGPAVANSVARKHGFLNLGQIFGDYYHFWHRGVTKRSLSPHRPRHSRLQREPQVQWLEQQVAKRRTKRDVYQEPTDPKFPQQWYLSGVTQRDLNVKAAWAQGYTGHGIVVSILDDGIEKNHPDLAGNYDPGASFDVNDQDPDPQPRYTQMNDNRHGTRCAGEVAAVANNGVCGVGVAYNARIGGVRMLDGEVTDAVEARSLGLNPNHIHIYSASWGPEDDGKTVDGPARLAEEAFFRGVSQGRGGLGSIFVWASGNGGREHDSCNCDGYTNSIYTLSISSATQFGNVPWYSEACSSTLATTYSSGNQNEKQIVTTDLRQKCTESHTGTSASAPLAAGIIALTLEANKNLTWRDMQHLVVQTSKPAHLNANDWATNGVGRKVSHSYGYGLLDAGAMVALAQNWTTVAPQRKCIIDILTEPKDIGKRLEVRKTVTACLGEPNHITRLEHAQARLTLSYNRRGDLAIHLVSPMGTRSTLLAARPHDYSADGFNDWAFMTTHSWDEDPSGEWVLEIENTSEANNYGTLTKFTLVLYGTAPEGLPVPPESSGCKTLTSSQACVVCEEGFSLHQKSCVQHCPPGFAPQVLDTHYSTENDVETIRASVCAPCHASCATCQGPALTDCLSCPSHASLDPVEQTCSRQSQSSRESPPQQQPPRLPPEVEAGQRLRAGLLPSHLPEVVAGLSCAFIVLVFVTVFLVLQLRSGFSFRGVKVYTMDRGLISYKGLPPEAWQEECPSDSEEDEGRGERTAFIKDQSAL

Sequence	furin cleavage Z-score (7.5 min)	furin cleavage Z-score (15 min)	furin cleavage Z-score (30 min)
CATWGADTAAAGNASASA [HC653]	-1.68 (inactive)	-0.657 (inactive)	0.025 (inactive)
CATINYTIFKAGNASASA [HC471]	-0.464 (inactive)	-1.13 (inactive)	-1.75 (inactive)
CAKIMSGEVPAGNASASA [HC1094]	0.645 (inactive)	-1.21 (inactive)	-1.34 (inactive)
CACVREGNASAGNASASA [HC275]	-1.21 (inactive)	-1.14 (inactive)	-0.496 (inactive)
CATGRRKGRSAGNASASA [FS-1290]	10.3 (active)	12.1 (active)	8.69 (active)
CATGRGKPGIAGNASASA [HC906]	-0.769 (inactive)	0.329 (inactive)	1.63
CAPCERKGRSAGNASASA [FS-1379]	5.38 (active)	8.32 (active)	6.45 (active)
CAYCFTPSPVAGNASASA [HC414]	-0.826 (inactive)	-2.21 (inactive)	-2.26 (inactive)
CAYTPCSAHLAGNASASA [HC2469]	-1.25 (inactive)	-1.32 (inactive)	-1.27 (inactive)
CALMTHFFSVAGNASASA [HC1583]	-2.19 (inactive)	-1.38 (inactive)	-1.85 (inactive)
CASEMEECSQAGNASASA [HC1797]	1.23	-0.566 (inactive)	0.242 (inactive)
CATPIAAAGQAGNASASA [HC1639]	-1.29 (inactive)	-1.26 (inactive)	-1.59 (inactive)
CALEMEECSQAGNASASA [HC1785]	0.133 (inactive)	0.777 (inactive)	-0.27 (inactive)
CARKKRFAKQAGNASASA [FS-2692]	5.98 (active)	8.51 (active)	8.88 (active)
CADEMEECSQAGNASASA [HC1791]	6.21 (active)	-2.13 (inactive)	-5.81 (inactive)
CARKKRAAGQAGNASASA [FS-1727]	10.8 (active)	11.8 (active)	8.92 (active)
CARKKRLEEQAGNASASA [FS-1857]	-0.193 (inactive)	1.1	0.0714 (inactive)
CARKMRDDERAGNASASA [FS-1904]	0.00727 (inactive)	-0.39 (inactive)	-1.4 (inactive)
CARKKRWAERAGNASASA [FS-3257]	8.39 (active)	10.8 (active)	10.8 (active)
CACLLLLAAGAGNASASA [HC1658]	-0.897 (inactive)	-1.64 (inactive)	-0.912 (inactive)
CACDVVCCSMAGNASASA [HC2120]	-0.0436 (inactive)	-0.677 (inactive)	-0.296 (inactive)
CATTPCSGSNAGNASASA [HC1941]	-1.17 (inactive)	-0.013 (inactive)	-0.852 (inactive)

Sequence	furin cleavage Z-score (7.5 min)	furin cleavage Z-score (15 min)	furin cleavage Z-score (30 min)
CAMSTNPKPQAGNASASA [HC161]	0.554 (inactive)	-0.264 (inactive)	-0.709 (inactive)
CAELSPLLLTAGNASASA [HC491]	-1.56 (inactive)	-0.594 (inactive)	0.347 (inactive)
CASEPCSAHLAGNASASA [HC2492]	-0.366 (inactive)	-0.474 (inactive)	-0.0579 (inactive)
CARRARHPGQAGNASASA [FS-2448]	0.222 (inactive)	-1.48 (inactive)	-0.313 (inactive)
CAVHKRSAERAGNASASA [FS-2854]	2.95	4.06 (active)	5.25 (active)
CARKRRETSQAGNASASA [FS-2347]	13.9 (active)	14.9 (active)	10.1 (active)
CARKRRNTIHAGNASASA [FS-2567]	9.29 (active)	10.7 (active)	9.63 (active)
CARKRRQTGQAGNASASA [FS-2701]	9.83 (active)	11.9 (active)	7.6 (active)
CARKTRFIIHAGNASASA [FS-2426]	0.0934 (inactive)	-2.08 (inactive)	0.575 (inactive)
CARDSRSSERAGNASASA [FS-2654]	-1.62 (inactive)	-0.417 (inactive)	-0.301 (inactive)
CAKLTPIAAAAGNASASA [HC1638]	-0.902 (inactive)	0.513 (inactive)	-0.874 (inactive)
CARKRRDVMQAGNASASA [FS-1905]	8.11 (active)	9.14 (active)	9.14 (active)
CAENLRKRRDAGNASASA [FS-585]	13.3 (active)	14.1 (active)	10.9 (active)
CASNCRHERDAGNASASA [FS-722]	1.11	0.623 (inactive)	1.08
CARPRRARRDAGNASASA [FS-289]	10.4 (active)	10.6 (active)	7.54 (active)
CAGAERKMRDAGNASASA [FS-653]	2.56	3.75 (active)	3.61 (active)
CAENKVVILDAGNASASA [HC1284]	-1.51 (inactive)	0.132 (inactive)	-0.906 (inactive)
CAGWSRARRDAGNASASA [FS-334]	9.99 (active)	12.4 (active)	9.61 (active)
CARPRRPNGDAGNASASA [FS-1913]	-0.861 (inactive)	-0.812 (inactive)	0.059 (inactive)
CAGVVTSTWVAGNASASA [HC2156]	0.312 (inactive)	-0.173 (inactive)	-0.545 (inactive)
CAPSGCPPDSAGNASASA [HC1347]	0.626 (inactive)	0.736 (inactive)	-1.37 (inactive)
CAACQRQKKVAGNASASA [HC1393]	0.424 (inactive)	-0.843 (inactive)	-0.382 (inactive)
